# KCNQ2 pot = KCNQ2 (rat) channel potentiation; hit rate 0.54% among 310,000; O88943; AID 2239; CHO-K1 KCNQ2, FluxOR thallium flux fluorescence; hits give high values; B-score at 10 µM;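 active means fluorescence ratio B-score at least 3 SD of library B-scores, with initial fluorescence B-score within 3 of them, cut at about 5.3 in these data; same plate scores as AID 2156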;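 further: B-score of peak minus minimum over baseline fluorescence ratio after K+ and Tl+ stimulus; positive B-score means potentiation of KCNQ2 with more thallium influx and brighter signal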
# KCNQ2 inh = blocks the rat KCNQ2 potassium channel; O88943; CHO-K1 KCNQ2, FluxOR thallium flux, 20 min; hits give low values; B-score at 10 µM; hit rate 1.1% among 310,000; AID 2156;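 active means fluorescence ratio B-score at most minus 3 library SDs, with starting brightness B-score within 2 library SDs, cut at about -5.5 in these data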
# Kir21 confirm = confirmation of mouse Kir2.1 potassium channel inhibitors; AID 2032; shares compounds with KCNQ2 pot; Kir2.1-expressing cells, FluxOR thallium flux fluorescence; hits give low values; Tl flux remaining, % of negative control (hits give low values), % at 10 µM; hit rate 41% among 2,300;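 active means Primary-screen hit whose thallium flux fell at least 3 control SD below untreated wells in both duplicates, with normal baseline fluorescence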
# Target sequence (P35561 whole entry, looked up): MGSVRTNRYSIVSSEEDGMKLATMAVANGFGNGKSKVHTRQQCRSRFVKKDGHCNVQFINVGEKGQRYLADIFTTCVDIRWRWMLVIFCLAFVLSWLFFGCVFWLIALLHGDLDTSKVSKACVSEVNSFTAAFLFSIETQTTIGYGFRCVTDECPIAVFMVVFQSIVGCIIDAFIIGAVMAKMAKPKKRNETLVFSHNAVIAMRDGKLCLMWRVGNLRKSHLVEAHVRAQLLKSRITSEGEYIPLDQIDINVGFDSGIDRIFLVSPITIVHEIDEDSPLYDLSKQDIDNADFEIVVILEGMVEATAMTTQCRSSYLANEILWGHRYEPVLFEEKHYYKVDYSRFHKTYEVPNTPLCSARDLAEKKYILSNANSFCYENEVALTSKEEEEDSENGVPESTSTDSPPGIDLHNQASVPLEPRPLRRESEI
# HEK293 ctr = alters thallium flux in parental HEK293 cells, Kir2.1 counter-screen | shares compounds with KCNQ2 pot | FluxOR thallium flux fluorescence; 0% = unstimulated blank wells | FluxOR signal as % of negative control (100 = no effect), % at 10 µM | hit rate 19% among 2,300 | AID 2105;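 active means dye signal at least 3 control SD above or below untreated wells in both duplicates, raw fluorescence within 3, either direction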;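 further: percent is based on the flux ratio of peak minus minimum fluorescence over baseline F0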
# CHO-K1 ctr = alters thallium flux in parental CHO-K1 cells, KCNQ2 counter-screen | shares compounds with KCNQ2 pot | FluxOR thallium flux fluorescence; zero = vehicle mean+3SD, 100% = vehicle-minus-blank window | activity increase over 3SD of controls, % at 10 µM | hit rate 43% among 1,200;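 active means signal rise of at least 3 SD above the untreated control mean, in both duplicate wells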;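 further: counter screen of KCNQ2 potentiator hits so any rise reflects channel-independent effects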
# KCNQ1 pot spec = human KCNQ1 counter-target activity of KCNQ2 potentiators; shares compounds with KCNQ2 pot; CHO KCNQ1 stable, FluxOR thallium flux fluorescence; beyond 3SD, as % of vehicle-control signal; activation over 3SD threshold, % at 10 µM; hit rate 28% among 1,200; AID 2283;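 active means fluorescence ratio rise of at least 3 SD of vehicle wells above their mean, in both replicate wells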
# KCNQ2 pot conf = rat KCNQ2 channel potentiator confirmation. shares compounds with KCNQ2 pot. CHO-KCNQ2 cells, FluxOR thallium flux fluorescence. potentiation, less the hit threshold, % at 10 µM. hit rate 68% among 1,200;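 active means fluorescence ratio rising 3 SD or more over the vehicle control mean in both replicates, plus primary screen hit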;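 further: peak minus minimum thallium fluorescence divided by baseline after K/Tl stimulus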
# Kir21 spec = mouse Kir2.1 off-target activity of KCNQ2 potentiators; shares compounds with KCNQ2 pot; HEK293 Kir2.1, FluxOR thallium flux fluorescence; activity over 3SD threshold, % at 10 µM; hit rate 2% among 1,200;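 active means fluorescence ratio rise of at least 3 SD above the vehicle-control mean, seen in both replicates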
# KCNQ2 W236L pot = rat KCNQ2 W236L mutant potentiation by KCNQ2 potentiators. current increase over 3SD of negative controls (%), hits give high values, % at 25 µM. shares compounds with KCNQ2 pot. CHO KCNQ2-W236L, automated patch clamp current. hit rate 10% among 940;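 active means current increase at least 3 SD of the untreated controls above them in both duplicate recordings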
# Numbers stand for hits; - = inactive; . = not tested or not shown. Hits are enriched below; roughly 1.6% of the tested compounds scored in any of these assays.
SMILES,KCNQ2 pot,KCNQ2 inh,Kir21 confirm,HEK293 ctr,others
Cc1cc(C)c(NC(=O)CS)c(Cl)c1,20.2,-,-,-,CHO-K1 ctr=-;KCNQ1 pot spec=-;KCNQ2 pot conf=95.2;Kir21 spec=-;KCNQ2 W236L pot=-
O=C(COC(=O)CCc1ccc(S(=O)(=O)N2CCOCC2)cc1)NC(=O)NC1CCCCC1,.,-,.,.,
CCN1CCN(C(=O)CSCc2nc(-c3ccc(OC)c(OC)c3)oc2C)CC1,.,-,.,.,
COC(=O)c1cccc(C(=O)N2CCCC(CCC(=O)N(C)CCc3ccccn3)C2)c1 (stereo not given),.,-,.,.,
CC1CCCCC1NC(=O)CCCn1c(=S)[nH]c2ccccc2c1=O (stereo not given),-,-,.,.,
CCCCCCC1(C)NC(=S)N(c2ccccc2)N1 (stereo not given),.,-,.,.,
N#Cc1cccnc1N1CCN(C(=O)c2cccs2)CC1,.,-,.,.,
CSc1ccc2c(c1)N(CCC1CCCCN1C)c1ccccc1S2 (stereo not given),-,-5.8,23%,-,
COc1ccc(OCCN(C)Cc2ccccc2)cc1,.,-,.,.,
O=C(Nc1ccccc1)c1cccc(S(=O)(=O)NC2CCCC2)c1,-,-,.,.,
O=C(Nc1nnc(-c2ccc3c(c2)CCCC3)o1)c1ccc(Cl)cc1Cl,8.9,-,-,255%,CHO-K1 ctr=-;KCNQ1 pot spec=69;KCNQ2 pot conf=15;Kir21 spec=-;KCNQ2 W236L pot=-
CNC[C@@H](Cc1ccccc1)NC[C@@H](CC1CCCCC1)NCCCc1ccccc1,-,-6.16,-,-,
Cc1cc(C)cc(OCC(=O)OCC(=O)Nc2c(C)n(C)n(-c3ccccc3)c2=O)c1,-,-,.,.,
COc1cccc(NC(=O)CSc2nnc(-c3cccc(OC(C)C)c3)n2N)c1,-,-,.,.,
COc1ccc(C(=O)N/C=C/n2cnc3cc(C(F)(F)F)ccc32)cc1,.,-,.,.,
COc1ccc(C(C)=O)cc1CSc1ccc2c(c1)OCCO2,.,-,.,.,
O=c1c2ccccc2nc(-c2cccc(Cl)c2)n1O,8.71,-,-,-,CHO-K1 ctr=74.0;KCNQ1 pot spec=-;KCNQ2 pot conf=45.5;Kir21 spec=-;KCNQ2 W236L pot=-
C/C=C/c1ccc(OCC(=O)N(C)CC(=O)Nc2ccc(F)cc2)c(OC)c1,.,-,.,.,
CCc1ccc2c(c1)c(N=NC1=NC(=O)CS1)c(O)n2CC,9.7,-,-,224%,CHO-K1 ctr=-;KCNQ1 pot spec=-;KCNQ2 pot conf=28;Kir21 spec=-;KCNQ2 W236L pot=-
O=C(CN(CC1CCCO1)C(=O)CNS(=O)(=O)c1ccccc1)NCCc1ccccc1 (stereo not given),.,-,.,.,
CC1(C)CC2CC(C)(CN2C(=S)Nc2ccccc2)C1 (stereo not given),.,-,.,.,
C=C[C@@]1(C)CC(=O)[C@]2(O)[C@@]3(C)[C@@H](O)CCC(C)(C)[C@@H]3[C@H](O)[C@H](OC(C)=O)[C@@]2(C)O1,8.9,-,-,-,CHO-K1 ctr=-;KCNQ1 pot spec=-;KCNQ2 pot conf=7.1;Kir21 spec=-;KCNQ2 W236L pot=2.3%
O=C(CCC(=O)N1CCSc2ccccc21)NC1CCCCC1,.,-,.,.,
O=C(c1ccncc1)N1CCN(S(=O)(=O)c2cccc(Cl)c2)CC1,.,-,.,.,
CN1CCc2c(n(CC(O)CN(CCO)CCO)c3ccccc23)C1=O (stereo not given),-,-,.,.,
SMILES,KCNQ2 pot,KCNQ2 inh,Kir21 confirm,HEK293 ctr,others
CCC(C)(NC(=O)c1ccc2c(c1)OCO2)C(=O)NC1CCCCC1 (stereo not given),-,-,.,.,
CC(=O)Oc1ccc(/C=C(\NC(=O)c2cccc(Br)c2)C(=O)Nc2ccc(C(=O)O)cc2)cc1,-,-,.,.,
CCOC(=O)CCc1c(C)nc2c(c(C)nn2-c2ccc(C)cc2)c1C,-,-,.,.,
O=C(CCS(=O)(=O)c1cccc2nonc12)NC1CCCCCC1,11,-,-,-,CHO-K1 ctr=33;KCNQ1 pot spec=-;KCNQ2 pot conf=36;Kir21 spec=-;KCNQ2 W236L pot=-
O=C(CN1C(=O)NC2(CCCC2)C1=O)Nc1nc2ccc(F)cc2s1,-,-,.,.,
CCOc1cc(N2CCOCC2)c(OCC)cc1NC(=O)Cc1ccc(OC)c(OC)c1,.,-,.,.,
C=CCNCCCOc1ccc(Cl)cc1C(C)(C)C,.,-,28%,-,
COCCn1c(CN2CCN(C(c3ccccc3)c3ccccc3)CC2)nc2c1c(=O)n(C)c(=O)n2C,5.9,-,-,-,CHO-K1 ctr=-;KCNQ1 pot spec=-;KCNQ2 pot conf=-;Kir21 spec=-
Cc1nn(C)c(Oc2cccc(Cl)c2)c1C#N,.,-,.,.,
COc1cccc(C(=O)Nc2cc(NC(=O)c3cccs3)ccc2C)c1OC,.,-,.,.,
c1ccc(-c2n[nH]c(-c3ccccn3)n2)nc1,-,-,.,.,
Cc1csc(=O)n1CCC(=O)OCC(=O)Nc1cc([N+](=O)[O-])ccc1Cl,-,-,.,.,
Cc1cnccc1CN(C)Cc1nc(Cc2ccccc2Cl)no1,.,-,.,.,
O=C(NC(=S)N(CCCCO)C1CCCCC1)c1sc2ccccc2c1Cl,17.5,-,-,-,CHO-K1 ctr=29.6;KCNQ1 pot spec=27.6;KCNQ2 pot conf=56.4;Kir21 spec=-;KCNQ2 W236L pot=-
CCCCC(=O)Nc1c(C)cc(C)cc1Cl,12,-,-,-,CHO-K1 ctr=-;KCNQ1 pot spec=-;KCNQ2 pot conf=53;Kir21 spec=-;KCNQ2 W236L pot=-
O=C(CCCN1C(=O)C2CC=CCC2C1=O)Nc1ccccc1F (stereo not given),-,-,.,.,
O=C(c1ccc2c(c1)OCO2)C1CCCN(Cc2ccc(OC(F)F)cc2)C1 (stereo not given),.,-,-,122%,
O=C(CCS(=O)(=O)c1cccs1)Nc1ccc(C(=O)NC2CCCC2)cc1,.,-,.,.,
O=C1CC(=O)N(CCNc2ncc(C(F)(F)F)cc2Cl)C(=O)N1,-,-,.,.,
O=C(NCCO)/C(=C/c1ccc2c(c1)OCO2)NC(=O)c1ccc(Br)cc1,.,-,.,.,
Cc1c(CCOC(=O)c2ccccc2)sc[n+]1CC(=O)c1ccc(Br)cc1,.,-,.,.,
[2H]C([2H])(CCOS(N)(=O)=O)c1ccccc1,-,-,.,.,
COC(=O)c1cn(C(=O)c2ccc(F)cc2)c2ccccc12,.,-,.,.,
CNC[C@@H](CC1CCCCC1)NC[C@H](CC(C)C)NCCc1cccc(C(F)(F)F)c1,.,-,27.5%,-,
O=C(NC1CC1)c1ccc(-n2cccc2)cc1,.,-,.,.,
SMILES,KCNQ2 pot,KCNQ2 inh,Kir21 confirm,HEK293 ctr,others
Cn1c(CNc2ccc(Cl)cc2)nnc1SCc1ccccc1,.,-,.,.,
O=C(Nc1csnn1)c1csnn1,.,-,.,.,
COC(=O)c1cc(CSC(=N)N)ccc1OCCC(C)C,-,-,29%,-,
COc1ccc(C)cc1NC(=O)C(=O)NNC(=O)c1ccco1,15,-,-,359%,CHO-K1 ctr=3.4;KCNQ1 pot spec=-;KCNQ2 pot conf=54;Kir21 spec=-;KCNQ2 W236L pot=-
CCN(CC)CCCCN1c2ccccc2Sc2ccccc21,.,-,44%,-,
CNC(=O)NC(=O)C(C)Oc1ccccc1F (stereo not given),.,-,.,.,

# Screens as filed in PubChem BioAssay.
